# CYP2C19 inh – inhibitors of human CYP2C19; P33261; CYP2C19 Supersomes, luciferin-H EGE luminescence, 30 min; inhibition, % at 5 µM; 96,000 compounds, 21% hits; AID 778;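 active = CYP2C19 inhibition above a set limit at 5 µM in the primary screen, cut at about 50% in these data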;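 note: plate controls were negative control wells for no effect and 2.5 mM tranylcypromine positive control for full effect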
# Target sequence (P33261 whole entry, looked up): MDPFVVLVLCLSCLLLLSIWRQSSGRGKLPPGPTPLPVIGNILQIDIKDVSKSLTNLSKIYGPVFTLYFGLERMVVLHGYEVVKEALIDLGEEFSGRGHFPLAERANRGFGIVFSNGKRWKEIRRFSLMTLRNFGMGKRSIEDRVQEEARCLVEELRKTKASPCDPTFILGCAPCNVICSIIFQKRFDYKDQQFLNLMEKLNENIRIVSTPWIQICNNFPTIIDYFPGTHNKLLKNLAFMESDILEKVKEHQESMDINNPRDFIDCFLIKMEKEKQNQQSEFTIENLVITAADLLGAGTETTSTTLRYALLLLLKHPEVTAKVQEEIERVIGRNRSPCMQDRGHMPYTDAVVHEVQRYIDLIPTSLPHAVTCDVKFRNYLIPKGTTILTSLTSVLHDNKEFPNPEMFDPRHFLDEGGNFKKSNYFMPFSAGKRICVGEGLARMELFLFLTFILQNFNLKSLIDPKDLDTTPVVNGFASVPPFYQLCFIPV
# E-sel TNF inh – blocks E-selectin expression induced by TNF alpha | HUVEC TNFa-induced E-selectin immunofluorescence, high content | inhibition, % at 2 µM | 120,000 compounds, 0.71% hits | AID 1246;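 active = inhibition above the batch mean plus 3 SD, and confirmed as a hit on visual image review, cut at about 43% in these data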;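 note: 0% = TNF-stimulated DMSO wells and 100% = unstimulated control wells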
# F-actin modifier – modifiers of cytoskeleton assembly | HUVEC TNFa F-actin phalloidin imaging, high content | inhibition, % at 2 µM | 91,000 compounds, 0.18% hits | AID 836;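 active = inhibition above the batch mean plus 3 SD and confirmed as a hit by visual image inspection, cut at about 30% in these data, passing the limit was not always enough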
# CYP2C9 act – increases human cytochrome P450 2C9 activity. recombinant CYP2C9, luciferin-H conversion, luminescence; stronger effect = higher value; factor 1 = untreated enzyme, 0 = blocked. P11712. activation factor at 5 µM. AID 1024. 96,000 compounds, 1.4% hits;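 active = activation factor of 2 or more for CYP2C9 at a 5 µM dose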;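 note: 0 = sulfaphenazole-blocked wells and 1 = vehicle-only wells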
# CYP2C19 act – activators of human cytochrome P450 2C19; P33261; recombinant CYP2C19, luciferin-H EGE luminescence; stronger effect = higher value; 0 = fully inhibited enzyme, 1 = untreated enzyme; activation factor at 5 µM; 96,000 tested, under 10 active; AID 1025;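 active = activation factor of at least 2 at 5 µM in the primary screen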;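 note: 0 = wells with 2.5 mM tranylcypromine and 1 = vehicle-only wells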
# CYP2C9 inhib – inhibitors of human CYP2C9; P11712; CYP2C9 Supersomes, luciferin-H conversion, luminescence; inhibition, % at 5 µM; 96,000 compounds, 20% hits;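 active = blocking of liver enzyme CYP2C9 beyond about 50% at 5 µM, limit read from the data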
# * = called active by the depositor; . = not tested or not shown. The list is not random: actives were taken first. Their share in the collection is about 22%.
SMILES,CYP2C19 inh,E-sel TNF inh,F-actin modifier,CYP2C9 act,CYP2C19 act,CYP2C9 inhib
CC1CN(Cc2ccc(C#N)cc2Cl)CC(C)O1 (stereo not given),-2.9,.,-22.0,1,1,1.4
O=C1/C(=C/c2ccccc2)CSc2sccc21,54.8*,0.0,-5.2,0.6,0.5,40.5
CN(C(=O)c1ccco1)c1nnc(C23CC4CC(CC(C4)C2)C3)s1,9.3,.,-11.4,0.8,0.9,18.3
Cc1cc(NC(=O)COC(=O)[C@H](Cc2c[nH]c3ccccc23)NC(=O)c2ccc(F)cc2)no1,29.9,-9.4,-11.0,0.2,0.7,75.5*
CCc1[nH]nc2c1C(c1cccnc1)C(C#N)=C(N)O2 (stereo not given),-6.0,9.3,7.0,1.1,1.1,-5.7
CC(C)CNC(=O)CCCc1c[nH]c2ccccc12,63.3*,19.1,6.5,2.1*,0.4,-113.6
CC(C)SCc1nc2ccccc2[nH]1,39.0,.,-13.8,1.1,0.6,-8.0
CCOc1ccc(C(C)=O)cc1COc1ccc(-n2cnnn2)cc1,97.0*,-35.9,.,0.2,0,78.2*
CC1(C)Cc2c(C#N)c(N)sc(=S)c2CO1,17.0,-41.0,.,0.3,0.8,67.6*
CCOC(=O)CCc1c(C)nc2ncnn2c1C,-7.2,.,12.7,1.1,1.1,-9.4
O=C(O)CN1C(=O)C2C3CC(C2C1=O)C1C(c2ccc(Cl)cc2)c2sc(=O)[nH]c2SC31 (stereo not given),.,-27.4,.,.,.,.
O=S(=O)(NCc1cccs1)c1cccc(S(=O)(=O)N2CCCCC2)c1,52.3*,2.9,32.0,0.8,0.5,21.1
CCOc1ccc(-c2[nH]nc3c2C(c2ccc4c(c2)OCO4)C(C#N)=C(N)O3)cc1OC (stereo not given),31.3,11.1,.,0.6,0.7,42.5
O=C1c2cccnc2C(O)N1C1CCCCC1 (stereo not given),2.9,.,.,0.9,1,7.0
COc1cc(NC(=O)CN2CCN(c3ccccc3F)CC2)c(C)cc1[N+](=O)[O-],.,-21.1,.,.,.,.
O=C(Cc1csc(Nc2nc(=S)[nH]c3ccccc23)n1)N1CCN(c2cccc(C(F)(F)F)c2)CC1,.,7.5,.,.,.,.
CCCCOC(=O)n1c(SCC(=O)N(CC)CC)nc2ccccc21,38.8,-15.0,-11.0,0.1,0.6,86.0*
CCOC(=O)C1CCN(C2CC(=O)N(c3ccc(OCC)cc3)C2=O)CC1 (stereo not given),.,-13.6,10.2,.,.,.
c1ccc(-n2nnnc2NC2CCCCC2)cc1,19.9,-10.4,-5.7,0.9,0.8,8.9
C=CCNC(=O)C1CCN(S(C)(=O)=O)CC1,-13.6,.,.,1,1.1,-3.9
O=C(NC1CCCC1)C(c1ccc(Cl)cc1)N1CCc2ccccc21 (stereo not given),-13.8,.,4.0,0.9,1.1,13.0
O=C(CN(CC1CCCO1)C(=O)CCC(=O)Nc1nccs1)NCC1CCCO1 (stereo not given),3.3,-0.1,47.7,1.1,1,-11.2
O=C(NCC1COCCO1)C1CCN(S(=O)(=O)c2ccccc2)CC1 (stereo not given),1.2,-13.3,-10.4,0.8,1,19.7
CCC(=O)OC1(C#CCOc2ccc(OC)cc2)CCN(C)CC1,65.8*,-1.5,2.9,1.1,0.3,-8.8
CC(C)[C@H](NC(=O)c1ccccc1)C(=O)OCc1nnc(-c2ccccc2)o1,.,-30.7,.,.,.,.
SMILES,CYP2C19 inh,E-sel TNF inh,F-actin modifier,CYP2C9 act,CYP2C19 act,CYP2C9 inhib
CCN(C(=O)c1c(C)cc(=O)oc1C)c1ccc2c(c1)OCO2,16.7,-27.2,-2.1,1,0.8,-0.2
CN(C)c1nc(N)nc(-c2ccco2)n1,-10.5,-14.2,.,1.1,1.1,-11.1
Cc1cc(SC(C)C(=O)Nc2c(C)n(C)n(-c3ccccc3)c2=O)nc2ccccc12 (stereo not given),77.8*,-0.1,23.5,1,0.2,-3.0
COc1ccccc1C(=O)Nc1ccc(N2CCCCC2)cc1,17.4,13.9,-13.0,3.8*,0.8,-281.9
O=C(NCc1ccc2c(c1)OCO2)c1ccc(Cl)c(S(=O)(=O)N2CCOCC2)c1,38.1,6.9,0.1,0.3,0.6,68.0*
Cc1ccc(O)c(C2=NOC(O)(C(F)(F)F)C2)c1 (stereo not given),68.0*,-18.9,.,0.8,0.3,17.2
COc1ccc(Cl)cc1-c1nc(-c2ccncc2)no1,78.6*,16.4,-2.2,0.6,0.2,38.0
C/C=C/C(=O)OCC(=O)Nc1ccccc1Br,.,-22.0,.,.,.,.

# Bioassay records: PubChem BioAssay, several laboratories
